Assay in all cases: DAPPL (digital affinity profiling via proximity ligation, sequencing); 10 mM Tris-HCl pH 7.5, 50 mM NaCl, 1 mM DTT, 4% glycerol, room temperature, 30 min; GST-TFs on glutathione beads, 16-mer random dsDNA library, 0.1% formaldehyde crosslink after washing; high values mean tight binding
What all share (conditions): protein: recombinant; tags: N-terminal GST; dsDNA, one strand shown

One assay concerns the target T1, FLI1 (Homo sapiens, UniProt Q01543 1-452).
T1 sequence: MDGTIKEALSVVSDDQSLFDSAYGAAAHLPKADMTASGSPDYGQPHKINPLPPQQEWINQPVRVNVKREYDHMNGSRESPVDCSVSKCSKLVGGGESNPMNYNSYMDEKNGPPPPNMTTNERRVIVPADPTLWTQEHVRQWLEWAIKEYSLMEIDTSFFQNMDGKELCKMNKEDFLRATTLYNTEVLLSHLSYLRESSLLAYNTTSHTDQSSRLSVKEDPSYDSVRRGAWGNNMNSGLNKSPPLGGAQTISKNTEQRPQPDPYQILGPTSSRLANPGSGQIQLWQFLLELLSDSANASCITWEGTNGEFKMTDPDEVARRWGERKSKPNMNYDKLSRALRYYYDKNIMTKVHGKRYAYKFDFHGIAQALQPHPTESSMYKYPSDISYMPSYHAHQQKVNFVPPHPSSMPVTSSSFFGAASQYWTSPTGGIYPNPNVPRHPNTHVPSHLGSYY
The gist of the method: (§1)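 After expression in yeast as GST fusions, human transcription factors were bound to glutathione beads, DNA-barcoded and mixed with a tag-only sample. The pools were incubated with 200 nmole of a 16-mer random double-stranded DNA library in Tris/NaCl/DTT/glycerol buffer (30 min, room temperature), washed and crosslinked with 0.1% formaldehyde. Proximity ligation with BsaI/T4 ligase ran for 1 h at 37 °C, before PCR amplification and sequencing on an Illumina NextSeq500. Binding signal is a hexamer's read frequency for a factor divided by its frequency for the tag-only sample.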

The target in the next assay is T2, ELK1 (Homo sapiens, UniProt P19419 1-428).
T2 sequence: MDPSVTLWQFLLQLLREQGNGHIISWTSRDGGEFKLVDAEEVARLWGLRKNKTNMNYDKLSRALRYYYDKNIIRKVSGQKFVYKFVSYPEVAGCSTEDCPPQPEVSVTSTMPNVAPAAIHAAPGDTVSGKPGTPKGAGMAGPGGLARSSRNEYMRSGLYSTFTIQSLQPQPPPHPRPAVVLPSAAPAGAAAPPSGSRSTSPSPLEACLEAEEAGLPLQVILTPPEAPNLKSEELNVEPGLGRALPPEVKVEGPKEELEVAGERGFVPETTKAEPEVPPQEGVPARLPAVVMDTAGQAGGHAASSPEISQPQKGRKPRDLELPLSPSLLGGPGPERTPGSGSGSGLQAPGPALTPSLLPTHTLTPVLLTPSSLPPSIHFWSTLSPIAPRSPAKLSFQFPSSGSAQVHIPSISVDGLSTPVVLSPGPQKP
The method, boiled down:
as §1

The next assay deals with T3, GABPA (Homo sapiens, UniProt Q06546 1-454).
T3 sequence: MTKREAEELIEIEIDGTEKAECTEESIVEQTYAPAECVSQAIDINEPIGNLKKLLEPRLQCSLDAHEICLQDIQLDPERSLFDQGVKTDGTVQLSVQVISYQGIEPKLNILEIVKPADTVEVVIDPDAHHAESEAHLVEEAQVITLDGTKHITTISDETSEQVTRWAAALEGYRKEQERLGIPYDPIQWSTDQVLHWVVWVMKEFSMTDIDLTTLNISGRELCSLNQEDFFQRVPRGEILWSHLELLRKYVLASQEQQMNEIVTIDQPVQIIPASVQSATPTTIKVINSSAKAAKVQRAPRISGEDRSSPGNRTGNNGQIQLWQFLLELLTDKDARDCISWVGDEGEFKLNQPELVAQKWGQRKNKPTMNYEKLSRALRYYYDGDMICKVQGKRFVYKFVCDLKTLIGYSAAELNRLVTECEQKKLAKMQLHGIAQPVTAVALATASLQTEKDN
The method, boiled down: as §1

Another assay concerns the target T4, ERG (Homo sapiens, UniProt P11308 1-479).
T4 sequence: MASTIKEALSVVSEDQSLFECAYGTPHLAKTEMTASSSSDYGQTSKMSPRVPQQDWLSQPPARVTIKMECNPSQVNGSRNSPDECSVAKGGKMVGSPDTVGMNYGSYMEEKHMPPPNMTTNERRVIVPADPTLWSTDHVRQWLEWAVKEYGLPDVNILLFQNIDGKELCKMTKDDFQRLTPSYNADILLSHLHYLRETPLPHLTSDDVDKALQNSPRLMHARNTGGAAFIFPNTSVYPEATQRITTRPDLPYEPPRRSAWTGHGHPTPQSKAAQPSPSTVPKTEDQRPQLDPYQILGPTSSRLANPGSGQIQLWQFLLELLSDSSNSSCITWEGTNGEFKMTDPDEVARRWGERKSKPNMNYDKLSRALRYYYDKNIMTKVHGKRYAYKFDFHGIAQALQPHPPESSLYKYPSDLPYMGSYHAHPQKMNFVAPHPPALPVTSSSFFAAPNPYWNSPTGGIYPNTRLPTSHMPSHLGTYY
The gist of the method: as §1

A further assay deals with ELF1 (Homo sapiens, UniProt P32519 1-619). The method, boiled down:
as §1

For another assay, the target named is T5, EHF (Homo sapiens, UniProt Q9NZC4 1-300).
T5 sequence: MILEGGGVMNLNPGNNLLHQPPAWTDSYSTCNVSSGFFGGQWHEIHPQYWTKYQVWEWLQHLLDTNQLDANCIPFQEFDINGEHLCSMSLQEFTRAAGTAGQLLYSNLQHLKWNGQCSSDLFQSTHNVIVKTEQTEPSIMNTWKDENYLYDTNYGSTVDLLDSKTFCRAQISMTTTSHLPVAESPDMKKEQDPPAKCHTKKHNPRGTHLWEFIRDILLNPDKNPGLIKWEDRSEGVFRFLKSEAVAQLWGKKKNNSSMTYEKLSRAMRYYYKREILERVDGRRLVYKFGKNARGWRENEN
The method, boiled down:
as §1

A further assay addresses SPI1 (Homo sapiens, UniProt P17947 1-270). The method, boiled down: as §1
For another assay, the target named is SPIB (Homo sapiens, UniProt Q01892 1-262). The gist of the method: as §1
The next assay concerns the target T6, ELK3 (Homo sapiens, UniProt P41970 1-407).
T6 sequence: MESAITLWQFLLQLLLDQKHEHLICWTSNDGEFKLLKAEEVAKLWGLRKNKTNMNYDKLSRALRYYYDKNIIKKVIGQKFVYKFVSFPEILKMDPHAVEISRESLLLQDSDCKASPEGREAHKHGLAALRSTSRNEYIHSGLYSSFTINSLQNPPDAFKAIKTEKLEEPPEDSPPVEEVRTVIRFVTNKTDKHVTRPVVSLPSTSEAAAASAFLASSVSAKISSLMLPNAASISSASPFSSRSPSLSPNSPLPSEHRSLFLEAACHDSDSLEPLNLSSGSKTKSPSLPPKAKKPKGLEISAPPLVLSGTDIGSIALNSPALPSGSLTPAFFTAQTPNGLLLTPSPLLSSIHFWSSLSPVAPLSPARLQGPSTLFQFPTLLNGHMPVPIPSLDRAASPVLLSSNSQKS
The method, boiled down:
as §1

The source of these data is PMC7862700, “An all-to-all approach to the identification of sequence-specific readers for epigenetic DNA modifications on cytosine”.

ELF1, sequence (P32519 whole entry): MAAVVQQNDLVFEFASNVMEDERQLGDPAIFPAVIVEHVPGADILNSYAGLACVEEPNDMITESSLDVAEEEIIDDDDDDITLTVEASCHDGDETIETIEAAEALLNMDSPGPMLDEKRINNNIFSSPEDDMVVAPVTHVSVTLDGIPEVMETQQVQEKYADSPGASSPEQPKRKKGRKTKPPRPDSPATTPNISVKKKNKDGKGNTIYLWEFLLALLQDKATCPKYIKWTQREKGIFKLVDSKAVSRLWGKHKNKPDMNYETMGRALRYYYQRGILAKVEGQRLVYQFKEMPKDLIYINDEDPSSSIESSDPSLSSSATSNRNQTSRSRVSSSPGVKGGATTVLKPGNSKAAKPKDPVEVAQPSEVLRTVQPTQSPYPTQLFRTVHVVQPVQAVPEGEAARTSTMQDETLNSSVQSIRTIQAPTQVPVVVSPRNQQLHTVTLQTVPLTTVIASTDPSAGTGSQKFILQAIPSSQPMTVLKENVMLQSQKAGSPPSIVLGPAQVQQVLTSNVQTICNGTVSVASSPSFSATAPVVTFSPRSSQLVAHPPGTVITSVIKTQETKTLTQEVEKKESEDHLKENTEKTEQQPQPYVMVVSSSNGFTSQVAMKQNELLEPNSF
SPIB, sequence (Q01892 whole entry): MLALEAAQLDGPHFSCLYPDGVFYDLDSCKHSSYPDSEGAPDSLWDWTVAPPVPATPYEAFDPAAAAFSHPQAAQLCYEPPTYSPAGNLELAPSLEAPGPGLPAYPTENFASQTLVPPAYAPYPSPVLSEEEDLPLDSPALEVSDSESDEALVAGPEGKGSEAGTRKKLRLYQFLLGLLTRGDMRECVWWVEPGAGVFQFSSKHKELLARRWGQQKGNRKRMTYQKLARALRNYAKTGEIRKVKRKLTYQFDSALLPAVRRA

For CTGAAC, the binding signal is 1.35 fold enrichment (6-mer frequency, TF over GST control) in the assay with FLI1; 1.41 fold enrichment (6-mer frequency, TF over GST control) with ELK1; 1.37 fold enrichment (6-mer frequency, TF over GST control) with GABPA; 1.4 fold enrichment (6-mer frequency, TF over GST control) in the assay with ERG; 1.37 fold enrichment (6-mer frequency, TF over GST control) in the assay with ELF1; 1.35 fold enrichment (6-mer frequency, TF over GST control) with EHF. Moreover, the binding signal is 1.36 fold enrichment (6-mer frequency, TF over GST control) in the assay with SPI1; 1.42 fold enrichment (6-mer frequency, TF over GST control) with SPIB; 1.2 fold enrichment (6-mer frequency, TF over GST control) in the assay with ELK3.
As for TACATG, the binding signal was 1.24 fold enrichment (6-mer frequency, TF over GST control) with FLI1; 1.09 fold enrichment (6-mer frequency, TF over GST control) with ELK1; 1.14 fold enrichment (6-mer frequency, TF over GST control) with GABPA; 1.2 fold enrichment (6-mer frequency, TF over GST control) in the assay with ERG; 1.27 fold enrichment (6-mer frequency, TF over GST control) with ELF1; 1.18 fold enrichment (6-mer frequency, TF over GST control) in the assay with EHF. For the same sequence, the binding signal is 1.26 fold enrichment (6-mer frequency, TF over GST control) in the assay with SPI1; 1.16 fold enrichment (6-mer frequency, TF over GST control) in the assay with SPIB; 1.3 fold enrichment (6-mer frequency, TF over GST control) in the assay with ELK3.
In the case of TATTTT, the binding signal was 1.3 fold enrichment (6-mer frequency, TF over GST control) with FLI1; 1.3 fold enrichment (6-mer frequency, TF over GST control) in the assay with ELK1; 1.34 fold enrichment (6-mer frequency, TF over GST control) with GABPA; 1.39 fold enrichment (6-mer frequency, TF over GST control) with ERG; 1.31 fold enrichment (6-mer frequency, TF over GST control) with ELF1; 1.44 fold enrichment (6-mer frequency, TF over GST control) in the assay with EHF. Also, the binding signal in the assay with SPI1 was 1.35 fold enrichment (6-mer frequency, TF over GST control); with SPIB it was 1.32 fold enrichment (6-mer frequency, TF over GST control); with ELK3, 1.36 fold enrichment (6-mer frequency, TF over GST control).
On to ATTTCG, for which the binding signal with FLI1 is 1.24 fold enrichment (6-mer frequency, TF over GST control); in the assay with ELK1, 1.25 fold enrichment (6-mer frequency, TF over GST control); with GABPA, 1.29 fold enrichment (6-mer frequency, TF over GST control); with ERG it was 1.25 fold enrichment (6-mer frequency, TF over GST control); in the assay with ELF1, 1.3 fold enrichment (6-mer frequency, TF over GST control); with EHF, 1.35 fold enrichment (6-mer frequency, TF over GST control). Besides, the binding signal with SPI1 is 1.29 fold enrichment (6-mer frequency, TF over GST control); with SPIB it was 1.37 fold enrichment (6-mer frequency, TF over GST control); with ELK3, 1.21 fold enrichment (6-mer frequency, TF over GST control).
With TCTTCT, the binding signal is 1.3 fold enrichment (6-mer frequency, TF over GST control) in the assay with FLI1; 1.29 fold enrichment (6-mer frequency, TF over GST control) with ELK1; 1.21 fold enrichment (6-mer frequency, TF over GST control) with GABPA; 1.23 fold enrichment (6-mer frequency, TF over GST control) with ERG; 1.25 fold enrichment (6-mer frequency, TF over GST control) with ELF1; 1.14 fold enrichment (6-mer frequency, TF over GST control) in the assay with EHF. Also, the binding signal in the assay with SPI1 is 1.22 fold enrichment (6-mer frequency, TF over GST control); in the assay with SPIB, 1.19 fold enrichment (6-mer frequency, TF over GST control); in the assay with ELK3 it was 1.25 fold enrichment (6-mer frequency, TF over GST control).
Consider ATCCGG, for which the binding signal with FLI1 was 2.65 fold enrichment (6-mer frequency, TF over GST control); with ELK1 it was 2.59 fold enrichment (6-mer frequency, TF over GST control); with GABPA it was 2.37 fold enrichment (6-mer frequency, TF over GST control); in the assay with ERG, 3.22 fold enrichment (6-mer frequency, TF over GST control); in the assay with ELF1 it was 2.29 fold enrichment (6-mer frequency, TF over GST control); with EHF, 2.65 fold enrichment (6-mer frequency, TF over GST control). Moreover, the binding signal with SPI1 is 2.37 fold enrichment (6-mer frequency, TF over GST control); with SPIB it was 2.77 fold enrichment (6-mer frequency, TF over GST control); with ELK3, 2.66 fold enrichment (6-mer frequency, TF over GST control).
For the sequence TTACCT, the binding signal was 1.12 fold enrichment (6-mer frequency, TF over GST control) with FLI1; 1.19 fold enrichment (6-mer frequency, TF over GST control) with ELK1; 1.32 fold enrichment (6-mer frequency, TF over GST control) with GABPA; 1.17 fold enrichment (6-mer frequency, TF over GST control) with ERG; 1.19 fold enrichment (6-mer frequency, TF over GST control) with ELF1; 1.31 fold enrichment (6-mer frequency, TF over GST control) with EHF. Besides, the binding signal was 1.19 fold enrichment (6-mer frequency, TF over GST control) in the assay with SPI1; 1.4 fold enrichment (6-mer frequency, TF over GST control) in the assay with SPIB; 1.22 fold enrichment (6-mer frequency, TF over GST control) with ELK3.
